Measured values as given in PubChem BioAssay (NCATS).
Inconclusive results are not listed. Calls come from the whole dose curve; as a rule, active = well fitted curve in either direction with a large enough effect (not every such curve was filed as active); inconclusive = small, poorly fitted or top-dose-only effect, or another doubt; inactive = flat fitted curve, though single readings scatter.

Test: AP1 Signaling Pathway (AID 357)
Details: ME-180 (cervical carcinoma) AP-1-bla reporter, EGF-induced, beta-lactamase ratio, 5 h; at 17.2 µM (top of the series) unless noted
How it was run: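 In this screen, ME-180 cells in Opti-MEM with 0.5% dialyzed FBS received EC50 EGF and compound titrations for 5 h. AP-1 reporter beta-lactamase was detected via CCF4 ratio, giving AC50 for positive and negative modulators.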
% is set by controls: 0 for no effect and ±100 for the full control effect.

Activity change, negative = inhibition, inactive:
Cc1ccc(C2/C(=C(/O)c3cnn(-c4ccccc4)c3C)C(=O)C(=O)N2CCN2CCOCC2)o1 (configuration not stated) -8.72%
Cc1ccc(C2CC(c3cccs3)n3nc(N)nc3N2)cc1 (configuration not stated) 2.57%
Cc1nc(SCC(N)=O)[nH]c(=O)c1Cc1ccc(OC(C)C)cc1 12%
NC(=O)c1cc(-c2ccccc2)nc(Oc2ccccc2)n1 -14.4%
COc1ccccc1C(=O)Nc1cc(Cl)ccc1O -12.2%
CN=C1c2c(-c3ccccc3)c3cc(OC)ccc3n2CCN1C 24.6%
CCCCOC(=O)c1[nH]c(C)c(C(=O)OC)c1C -3.13%
CCCC(=O)Nn1cnc2c(c1=O)C1(CCCC1)Cc1ccccc1-2 -5.55%
OC(CCCN1CCC(O)(c2ccc(Cl)cc2)CC1)c1ccc(F)cc1 (configuration not stated) -2.74%
CCCc1nc2n[nH]c(N)c2c2c1CCCC2 6.52%
CC1(C)CC(N(Cc2ccco2)C(=O)Cc2ccccc2)CCO1 (configuration not stated) -1.99%
Cc1oc2nc(SCCCC(=O)NCCCO)nc(N)c2c1C -11.8%
Cc1ccc(-n2nc3cc(Cl)c(NC(=O)c4ccco4)cc3n2)cc1 28.5%
CCCC1Cc2c(sc3nc(SC)nc(N)c23)CO1 (configuration not stated) -3.09%
COC(=O)C(NC(=O)c1ccccc1)(Nc1nc(C)cs1)C(F)(F)F (configuration not stated) 20%
Cc1cc(N2CCN(C3CCCC3)CC2)n2c(nc3ccccc32)c1C#N 17.3%
COC(=O)c1ccc(=O)n(Cc2ccco2)c1 4.81%
